The list is not random: actives were taken first. Their share in the collection is about 7.5%.
VP16 counter – Gal4-VP16 reporter inhibition counter-screen | Potency, µM (highest dose often 53.6 µM), inactives show at the top dose activity, negative = inhibition, hits mostly inhibitors | Drosophila S2 Gal4-VP16 UAS-luciferase, luminescence, 20 h | hit rate 3.5% among 310,000;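 also: Gal4-VP16 expression switched on by copper sulfate through the metallothionein promoter; potency is read from the fitted curve at half-maximal effect; nearly all actives have a fitted effect of over 50% in size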
TSHR antag – blocks TSH signaling through the human TSH receptor; TSHR-expressing cells, TSH-stimulated cAMP HTRF, 2 h; hits give low values; activity change, negative = inhibition, % at 11.5 µM; AID 504810; P16473; hit rate 0.2% among 330,000;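 active = activity change below a set negative limit, meaning inhibition stronger than a set level, cut at about -70% in these data; inconclusive = activity change between two set negative limits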
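Inhibition of cAMP made by TSHR-expressing cells under TSH stimulation (4nM final, EC80; 2 h, 37 deg C) is quantified with a one-step lysis HTRF kit, anti-cAMP cryptate versus cAMP-d2.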
B2AR arrestin – agonists driving beta-arrestin recruitment to human beta2-adrenergic receptor; P07550; AID 492947; beta-arrestin recruitment to beta2AR, cell-based reporter; Potency, µM (highest dose often 46.1 µM), for inactives: at the top dose activation, most hits filed as activators; hit rate 0.02% among 330,000;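 also: potency is read from the fitted curve at half-maximal effect; 0% = DMSO controls and full agonism = EC100 isoproterenol or metaproterenol; nearly all actives have a fitted effect of over 65% in size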
Target sequence (P07550 whole entry, looked up): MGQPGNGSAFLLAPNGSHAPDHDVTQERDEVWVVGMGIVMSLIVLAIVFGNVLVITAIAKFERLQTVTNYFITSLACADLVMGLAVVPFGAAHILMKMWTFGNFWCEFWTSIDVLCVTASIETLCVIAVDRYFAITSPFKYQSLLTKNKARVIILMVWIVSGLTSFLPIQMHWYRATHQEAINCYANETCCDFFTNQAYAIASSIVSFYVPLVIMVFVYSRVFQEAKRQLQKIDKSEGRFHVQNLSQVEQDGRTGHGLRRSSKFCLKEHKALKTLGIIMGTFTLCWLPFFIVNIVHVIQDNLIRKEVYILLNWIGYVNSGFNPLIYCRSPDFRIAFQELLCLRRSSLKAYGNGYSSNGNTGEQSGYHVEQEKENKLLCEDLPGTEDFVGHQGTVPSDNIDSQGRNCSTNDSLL
ELG1 repair inh – blocks ELG1-dependent DNA repair in HEK293T cells. AID 504467. hit rate 2.3% among 330,000. Potency, µM (doses to about 46.1 µM), for inactives: at the highest dose activity change, negative = inhibition, hits mostly inhibitors. HEK293T ELG1-luciferase reporter, luminescence, 16 h; DNA damage induced by 5-fluorouridine; also: potency is read from the fitted curve at half-maximal effect; nearly all actives have a fitted effect of over 55% in size
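Quantitative HTS, concentration-response format. 2,000 cells/well co-treated with 5-fluorouridine and compound, 16 hr in 5% CO2 at 37 °C; ONE-Glo luminescence read after 30 min.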
RORg inh – inhibitors of mouse ROR gamma transcriptional activity; P51450; Drosophila S2 Gal4-RORgamma UAS-luciferase reporter, 20 h; Potency, µM (highest dose often 53.6 µM), inactives show at the highest dose activity change, negative = inhibition, hits mostly inhibitors; hit rate 5.4% among 310,000; AID 2551; also: potency is read from the fitted curve at half-maximal effect; nearly all actives have a fitted effect of over 60% in size
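Drosophila S2 cells stably expressing Gal4-DBD/mouse RORγ fusion under metallothionein promoter plus UAS-luciferase; compound 1 h, then 700 uM CuSO4 induction for 20 h at ambient temperature; inhibition read as reduced luminescence.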
Active calls of the source: *; ? = inconclusive; . = no result shown; [ ] = dose if it differs, or a comment. Unless noted, calls follow the shape of the dose curve; as a rule, active = well fitted curve in the direction sought with a large enough effect; inconclusive = small, poorly fitted or top-dose-only effect, or another doubt; inactive = no such curve, though single readings can be large; an effect the other way counts as inactive or inconclusive. Unless noted, % is scaled to controls: 0 for no effect and ±100 for the full control effect.

SMILES	VP16 counter	TSHR antag	B2AR arrestin	ELG1 repair inh	RORg inh
Cc1cc(C)c(NC(=O)COC(=O)Cc2cccs2)c(C)c1	.	8	0%	3%	.
CCCc1cc(=O)oc2cc(C)cc(OCC(=O)NCCN3CCOCC3)c12	2%	11	0%	4%	-4%
C=CC[n+]1c(-c2ccc(OC)c(OC)c2)csc1NNC(=O)Nc1ccccc1	?	4	?	?	10µM*
Cc1ccc(CNC(=O)C2CCN(S(=O)(=O)c3ccc(Br)s3)CC2)cc1	-16%	2	0%	-22%	10%
COc1cccc(CN2CC34CCC(CC3S2(=O)=O)O4)c1 (centres undefined)	0%	.	.	.	11%
Cc1cccc(NC(=O)C(=O)NCc2ccccn2)c1	2%	14	0%	?	-12%
Cc1cc(C(=O)CSc2nnnn2-c2ccccc2)c(C)n1-c1ccc2c(c1)OCO2	11µM*	0	4%	-3%	-35%
COC(=O)c1c(NC(=O)CCc2ccc(C)o2)sc(C)c1C	13µM*	-7	4%	5%	?
Cc1ccc(C(=O)NC(=S)NNC(=O)CC#N)cc1	3%	-4	0%	7%	10µM*
O=C(NNc1nc(-c2ccc(Br)cc2)cs1)c1ccco1	?	-11	0%	?	5.6µM*
Oc1ccccc1N=N/C(=N/Nc1ccccc1O)c1ccccc1	.	4	0%	7%	.
Cc1cccc(C)c1NC(=O)C1CCCN1S(=O)(=O)c1ccc2c(c1)n(C)c(=O)c(=O)n2C (centres undefined)	0%	0	0%	2%	-35%
COc1ccc(CC(=O)NC(=S)Nc2ccc(S(=O)(=O)NC(C)(C)C)cc2)cc1	-6%	-4	0%	-17%	13µM*
Cc1ccc(N(C)S(=O)(=O)c2cccc(C(=O)Nc3nc4ccccc4[nH]3)c2)cc1	1.1µM*	-4	-1%	23µM*	1.3µM*
CN(C)/C=C(/C(=O)c1ccc(Cl)cc1)S(=O)(=O)c1ccc(Cl)cc1	-5%	-114*	0%	-8%	4%
CCC(C)CCCCC(=O)N[C@@H](CCN)C(=O)N[C@H](C(=O)N[C@@H](CCN)C(=O)N[C@H]1CCNC(=O)C([C@@H](C)O)NC(=O)[C@@H](CCN)NC(=O)[C@H](CCN)NC(=O)[C@H](CC(C)C)NC(=O)[C@@H](CC(C)C)NC(=O)[C@H](CCN)NC1=O)[C@@H](C)O (some centres undefined)	5%	.	.	.	-3%
CCN(c1ccccc1)S(=O)(=O)c1ccc(Cl)c(NC(=O)COC(=O)c2cc(O)c3ccccc3c2O)c1	13µM*	14	0%	-7%	10µM*
CN=c1scc(-c2ccccc2Br)n1/N=C/c1ccc[nH]1	?	-9	0%	?	?
COc1ccc(-c2csc3ncnc(Oc4cccc5ccc(C)nc45)c23)cc1	-2%	-37	0%	?	?
Cc1cc(NC(=O)c2cc(-c3ccco3)on2)n(-c2ccccc2)n1	-4%	0	0%	-17%	7.9µM*
Cc1ccc(SCc2nc(-c3ccncc3)no2)cc1	7%	-7	0%	12%	37%
COCCOC(=O)C1=C(C)NC(=O)NC1/C=C/c1ccccc1 (centres undefined)	5%	5	-1%	-6%	21%

Assay outcomes from PubChem BioAssay.
